In the library only some 3.3% were active in any assay of this set; here they are far more common.
MBD2 DNA inh – inhibitors of MBD2 binding to methylated DNA, primary screen, biochemical, TR-FRET, DNA-binding domain, human; 0.31% of 370,000 active; inhibition, % at 4.4 µM; MBD2 binding to methylated oligonucleotide; in the data active = inhibition above about 13%
PRMT1 inh – PRMT1 methyltransferase inhibitors, primary screen, biochemical, fluorescence polarization; Protein arginine N-methyltransferase 1 (Homo sapiens), Q99873; recombinant PRMT1, activity-based probe fluorescence polarization; inhibition, % at 2.79 µM; 1.3% of 370,000 active;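 active = inhibition above about 21% made by adding two undisclosed values, limit read from the data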
PfGluPho inh – PfG6PD enzyme inhibitors, primary screen, biochemical, fluorescence intensity, uHTS | PfGluPho enzyme, NADPH resazurin-diaphorase fluorescence | glucose-6-phosphate dehydrogenase-6-phosphogluconolactonase (Plasmodium falciparum 3D7) | inhibition, % at 20 µM | 0.78% of 350,000 active;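 active = inhibition reaching at least a set limit at 20 µM in the primary screen, cut at about 59% in these data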
UHRF1 binding – UHRF1 methylated DNA binding inhibitors, primary screen, counter-screen for MBD2 inhibitor project, biochemical, TR-FRET, human UHRF1, single concentration; inhibition, % at 4.4 µM; UHRF1 binding to methylated oligo; 0.75% of 370,000 active; E3 ubiquitin-protein ligase UHRF1 (Homo sapiens), Q96T88; in the data active = inhibition above about 21%;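 note: UHRF1 SRA domain binding a hemimethylated CpG hairpin DNA probe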
Target sequence (Q96T88 whole entry, looked up, the tested form may be a part): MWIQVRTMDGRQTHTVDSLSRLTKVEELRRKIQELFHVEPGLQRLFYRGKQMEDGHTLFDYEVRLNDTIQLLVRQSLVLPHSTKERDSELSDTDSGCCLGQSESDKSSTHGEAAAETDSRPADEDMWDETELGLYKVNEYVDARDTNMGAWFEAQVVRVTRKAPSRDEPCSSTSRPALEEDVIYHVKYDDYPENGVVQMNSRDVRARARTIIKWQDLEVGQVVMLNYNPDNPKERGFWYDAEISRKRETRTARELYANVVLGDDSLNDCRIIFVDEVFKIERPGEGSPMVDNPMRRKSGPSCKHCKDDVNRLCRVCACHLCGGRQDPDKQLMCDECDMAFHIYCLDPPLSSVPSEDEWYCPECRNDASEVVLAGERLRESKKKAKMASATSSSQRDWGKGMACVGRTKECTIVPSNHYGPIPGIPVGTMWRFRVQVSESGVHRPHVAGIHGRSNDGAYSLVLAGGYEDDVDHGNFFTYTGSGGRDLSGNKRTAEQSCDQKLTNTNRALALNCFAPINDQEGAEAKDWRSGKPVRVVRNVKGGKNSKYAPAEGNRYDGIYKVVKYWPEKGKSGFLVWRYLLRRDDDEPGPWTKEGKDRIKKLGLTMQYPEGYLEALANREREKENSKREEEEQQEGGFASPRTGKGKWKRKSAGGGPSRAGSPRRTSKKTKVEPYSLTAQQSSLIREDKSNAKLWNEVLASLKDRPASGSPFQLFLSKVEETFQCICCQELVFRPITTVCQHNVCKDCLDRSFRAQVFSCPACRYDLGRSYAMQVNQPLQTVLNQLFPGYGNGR
PfM18AAP inh – PfM18AAP inhibitors, malaria aminopeptidase, primary screen, biochemical, QFRET, recombinant enzyme; M18 aspartyl aminopeptidase (Plasmodium falciparum 3D7); H-Glu-NHMec fluorogenic cleavage; inhibition, % at 7.35 µM; 1.2% of 290,000 active;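 active = inhibition above the campaign mean inhibition over all tested compounds plus 3 SD, cut at about 28% in these data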
Each line names hits and unclear results; the compound was inactive in the other large screens.

O=C(Nc1ccccc1)OC1CC2CC1[C@H]1CCCCN1[C@H]2Cc1ccccc1 (stereo partly drawn)	none (no result: PfGluPho inh, PfM18AAP inh)
COC(=O)[C@]12C[C@H](CC(=O)NCC34CC5CC(CC(C5)C3)C4)C(=O)N(CCC3=CCCCC3)C1=C[C@H](C(C)C)O[C@@H]2C1CC1	none (no result: PfGluPho inh, PfM18AAP inh)
COc1ccc(OCCOC(=O)Nc2ccccc2)cc1	none
CC(=O)c1cccc(OCc2cc(C(=O)NC3CCN(Cc4ccccc4)CC3)no2)c1	UHRF1 binding 21.0
COCCOC(=O)c1[nH]c2c(c1C)C(=O)CC(c1ccco1)C2 (stereo not drawn)	UHRF1 binding 33.4
Fc1ccc(CN2CCN(c3ncc(Cc4ccccc4)cn3)CC2)c(Cl)c1	none (no result: PfGluPho inh, PfM18AAP inh)
CC(=O)Oc1cc(C)c(Cl)c2c(OC(C)=O)cc(C(C)=O)c(O)c12	PRMT1 inh 24.1 (no result: PfGluPho inh, PfM18AAP inh)
CSC(=Cc1ccc(C(=O)c2ccc(C)cc2)n1C)S(C)=O (stereo not drawn)	none (no result: PfGluPho inh, PfM18AAP inh)
COC(=O)CNC(=O)C1Nc2ccccc2C2C=CCC12 (stereo not drawn)	PRMT1 inh 37 (no result: PfM18AAP inh)
Cc1ccc(S(=O)(=O)N2CCC(C(=O)N[C@H](C(=O)N3CCN(C)CC3)C(C)C)CC2)cc1	UHRF1 binding 21.6
O=C(O)CCC(=O)Nc1sc2c(c1C(=O)Nc1cccc3ccccc13)CCCCC2	PRMT1 inh 24, PfM18AAP inh 30
Cc1ccc(NC(=O)Cn2cccc2)c(Br)c1	none
COc1ccc2oc(C(=O)OCC(=O)NC(=O)c3ccccc3)c(C)c2c1	none
C[C@@H]1[C@H](c2ccccc2)OC(O)([C@H](Cc2ccccc2)NC(=O)OC(C)(C)C)CN1C (stereo partly drawn)	none (no result: PfGluPho inh, PfM18AAP inh)
CC(C)[C@@H](C)/C=C/[C@@H](C)[C@H]1CC[C@@H]2[C@]1(C)CCC1[C@]23C=C[C@]2(C[C@@H](O)CC[C@]12C)N(C(=O)Cc1ccccc1)O3 (stereo partly drawn)	none (no result: PfGluPho inh, PfM18AAP inh)
CCCCCCCCN1C(=O)[C@@H](CC(=O)N2CCN(C(=O)c3ccco3)CC2)C[C@@]2(C(=O)OC)C1=C[C@H](C1CCCC1)O[C@@H]2C	none (no result: PfGluPho inh, PfM18AAP inh)
CCOC(=O)c1cnc(Nc2nc3ccccc3o2)nc1CN1CCN(C)CC1	PfM18AAP inh 61.0
CCOC(=O)c1oc2ccc(CNC(C)(C)C)c(Cl)c2c1C	UHRF1 binding 97
COc1ccc(OC)c(S(=O)(=O)N2CCCC(C(=O)N3CCN(Cc4ccccc4)CC3)C2)c1 (stereo not drawn)	none (no result: PfGluPho inh, PfM18AAP inh)
C#CCN1CC(COc2ccccc2)Oc2cccc(Oc3ccc(SC)c(C)c3)c2S1(=O)=O (stereo not drawn)	none (no result: PfGluPho inh, PfM18AAP inh)
COc1cc(C2(c3ccc(O)c(OC)c3)C(=O)Nc3c(C)cc(Br)cc32)ccc1O	UHRF1 binding 31 (no result: PfM18AAP inh)
O=C(Nc1nnc(SCc2ccc(Cl)cc2)s1)C1CCCO1 (stereo not drawn)	none (no result: MBD2 DNA inh, PRMT1 inh, UHRF1 binding)
NC(=O)CSc1cn(Cc2ccccc2)c2ccccc12	PRMT1 inh 22.6
CCOc1cc(/C=C2\CN(CC)C/C(=C\c3ccc(O)c(OCC)c3)C2=O)ccc1O	PfM18AAP inh 29.1
COc1ccc(CCNC(=O)c2ccc3nc(-c4ccco4)c(-c4ccco4)nc3c2)cc1OC	PfGluPho inh 62.0 (no result: MBD2 DNA inh, PRMT1 inh, UHRF1 binding)
CCOC(=O)c1ccc2c(c1)C1C=CCC1C(C(=O)OCC)N2 (stereo not drawn)	PRMT1 inh 23
COc1ccc(OC)c2sc(NC(=O)C3=COCCO3)nc12	none
CSc1ccc(S(=O)(=O)NCC(=O)OC(C)C(=O)NCc2ccccc2)cc1[N+](=O)[O-] (stereo not drawn)	UHRF1 binding 27 (no result: PfM18AAP inh)
COc1ccc(NC(=O)c2cccc(S(=O)(=O)N3CCN(c4ccccc4)CC3)c2)c(OC)c1	UHRF1 binding 21.7 (no result: PfM18AAP inh)
O=C(O)c1ccccc1O	none
COC(=O)c1cn(C(=O)OC)c2ccccc12	none
O=C(CCCCC(=O)NCc1cccs1)NCc1cccs1	UHRF1 binding 22.7
COc1ccccc1/C=C/C(=O)NNC(=O)c1cc(C)oc1C	none (no result: PfM18AAP inh)
CN(C)/C=C(\C#N)C(=O)N/N=C(\CC(=O)C(F)(F)F)c1ccco1	PfM18AAP inh 30.4
CNC(=O)c1c(NC(=O)c2ccc(S(=O)(=O)N3CCCC3)cc2)sc2c1CCN(C(C)C)C2	PfM18AAP inh 31.7 (no result: PfGluPho inh)
COc1ccc(CNC(=O)[C@@H](Cc2ccccc2)NC(=O)[C@H]2O[C@@H](n3ccc(=O)[nH]c3=O)[C@H](O)[C@@H]2O)cc1	none (no result: PfGluPho inh, PfM18AAP inh)
Cc1ccc(CNC(=O)Cc2ccc(-n3cccc3)cc2)cc1	none
CC(C)(C)Cc1nnc(NC(=O)c2ccc3c(c2)OCO3)s1	PfM18AAP inh 30
O=[N+]([O-])c1ccccc1N/N=C/c1cccc(O)c1O	PfM18AAP inh 30.2
N#CCC(=O)N/N=C\c1ccc(OC/C=C/c2ccccc2)cc1	none
NC(=S)c1ccc[n+]([O-])c1	PRMT1 inh 59.1 (no result: PfM18AAP inh)
C[C@@H]1CN([C@@H](C)CO)C(=O)CCCn2cc(nn2)CO[C@H]1CN(C)C(=O)Nc1ccc(-c2cccs2)cc1	none (no result: PfGluPho inh, PfM18AAP inh)
CSc1cc(-c2ccco2)oc1C(=O)c1ccco1	PRMT1 inh 24.6 (no result: PfM18AAP inh)
CC(NC(N)=O)C(=O)Nc1ccc(Cl)c(S(=O)(=O)Nc2ccc(Cl)cc2)c1 (stereo not drawn)	none
CCN(CC)CCn1c(SCC(=O)Nc2ccc3c(c2)CCC3)nc2ccccc2c1=O	PRMT1 inh 21 (no result: PfM18AAP inh)
Cc1ccccc1CN1[C@@H](C)[C@H](c2ccccc2)Oc2cccc(NCC(C)C)c2S1(=O)=O	none (no result: PfGluPho inh, PfM18AAP inh)
CCc1ccc(CNCCNC(=O)c2ccco2)cc1	PRMT1 inh 21.1 (no result: PfM18AAP inh)
O=C(CSc1ccc2c(c1)OCCO2)Nc1ncccc1O	PRMT1 inh 24 (no result: PfM18AAP inh)
COc1ccc2nc(C)cc(Nc3ccc(N4CCOCC4)cc3)c2c1	none
COC(=O)c1cn(C(=O)c2ccccc2Cl)c2ccccc12	UHRF1 binding 25.0
Cc1ccccc1NC(=O)CSc1ccc(-c2cccnc2)nn1	none
OC1(C#Cc2c(-c3ccsc3)sc3ccccc23)CCCCC1	none (no result: PfGluPho inh, PfM18AAP inh)
COc1ccc(C(=O)COC(=O)CCc2ccccc2)cc1	PfM18AAP inh 29.6
O=C(c1ccc(Sc2ccccc2)c([N+](=O)[O-])c1)N1CCOCC1	none
Cc1cc(C)c(NC(=O)CSc2ccc(-c3cccnc3)nn2)c(C)c1	PRMT1 inh 23.2
CCN(CC)c1ccc(-n2c(C)c(C(C)=O)c(C(C)=O)c2C)cc1	PfM18AAP inh 28.2
COC(=O)CCCCCCCCCCN1CCCCC1	none
CC1(C)CC(NC(=O)c2ccccc2)CC(C)(C)N1	none
Cc1cc(Cl)ccc1NNC(N)=S	UHRF1 binding 22

Screens (PubChem)
